Screens from PubChem.
Most compounds without a hit are left out; they make up all but 2.6% or so of the library.
B2AR arrestin ag = agonists recruiting beta-arrestin to human beta2-adrenergic receptor; HTLA Tango cells, beta-arrestin recruitment, luciferase luminescence, 18 h; 44,000 tested, under 10 active; Potency, µM (titrated, usually from 46.1 µM), usual class: activators;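 further: potency means the concentration at half of the fitted maximal effect; 0% = DMSO and full agonism = EC100 isoproterenol or metaproterenol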
Target sequence (P07550 whole entry, looked up): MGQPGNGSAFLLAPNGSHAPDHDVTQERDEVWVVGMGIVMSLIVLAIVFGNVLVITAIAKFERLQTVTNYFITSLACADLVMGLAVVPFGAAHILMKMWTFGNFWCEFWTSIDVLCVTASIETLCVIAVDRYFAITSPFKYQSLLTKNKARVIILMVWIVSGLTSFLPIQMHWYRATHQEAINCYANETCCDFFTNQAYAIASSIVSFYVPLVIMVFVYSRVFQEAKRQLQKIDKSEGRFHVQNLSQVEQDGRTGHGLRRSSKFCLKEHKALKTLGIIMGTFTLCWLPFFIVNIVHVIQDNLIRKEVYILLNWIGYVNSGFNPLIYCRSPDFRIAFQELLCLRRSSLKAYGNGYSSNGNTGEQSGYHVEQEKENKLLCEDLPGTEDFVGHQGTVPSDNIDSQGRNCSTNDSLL
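Ligand-induced beta-arrestin recruitment to recombinant beta2-AR is measured via a tTA-driven luciferase reporter in Tango cells after 18 hr compound exposure at 37 degrees C. Concentrations span up to 46 microM.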
DRV1 agonist = activates human resolvin D1 receptor GPR32; CHO-K1 GPR32 beta-arrestin PathHunter luminescence, 90 min; zero percent set by DMSO-only wells; 48,000 compounds, 2.5% hits; activation, % at 76.9 µM; O75388; AID 1346428;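 active means activation of at least 60% and not above a set upper limit, about 1 call in 100 departs from these limits; inconclusive means activation of 40% to 60%, or above that upper limit; inactive means activation under 40%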; further: 0% is about no effect
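PathHunter enzyme-fragment complementation, CHO-K1 GPR32 stable line; 2,500 cells/well, overnight attach; cpd 90 min 37 °C 5% CO2; detection reagent 1 h RT; chemiluminescence. DMSO = EC0.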
GALC G270D act = enhancers of human galactocerebrosidase G270D mutant activity in cells | P54803 | 145M-Twi-hGALC-G270D cells, HMU-beta-Gal fluorescence, 48 h | Potency, µM (highest dose often 57.5 µM), hits mostly activators | 45,000 compounds, 0.1% hits; further: potency means the concentration at half of the fitted maximal effect; 0% is about no effect; nearly all actives have a fitted effect of over 65% in size
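qHTS, 1536-well; 145M-Twi-hGALC-G270D cells (WT line also made) in DMEM/F12 + 10% FBS; compound incubation on live cells; HMU-β-gal 0.1 mM final, pH 5.2, NaTC; carbonate stop; fluorescence increase = enhanced residual activity.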
PTAP-TSG101 blk = inhibitors of HIV-1 PTAP binding to human TSG101, validation; 44,000 tested, under 10 active; Fluorescence polarization, FITC-PTAP peptide/Tsg101, 20 min; Potency, µM (top dose mostly 115 µM), actives largely listed as inhibitors; AID 1347069; Q99816; further: potency means the concentration at half of the fitted maximal effect; 0% is about no effect
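Compounds pinned into 10 uM Tsg101 binding domain, then 50 nM FITC-PTAP peptide added in pH 7.5 HEPES buffer; FP read after 20 min, room temperature. Total S+P intensity flags fluorescent compounds; active cut-off <25 µM, efficacy <60%.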
GALK inhibitor = GALK (human) enzyme inhibition. P51570. recombinant GALK, Kinase-Glo ATP luminescence, 1 h. Potency, µM (doses to about 57.5 µM), without a hit: top-dose activity, negative = inhibition, usual class: inhibitors. 44,000 tested, under 10 active. AID 1347072;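 further: plate controls were full GALK reaction for no effect and reaction lacking GALK for full effect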
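5 nM GALK; 35 uM ATP; 100 uM D-galactose; 20 mM HEPES pH 8.0, 5 mM MgCl2, 60 mM NaCl, 1 mM DTT, 0.01% BSA; 1 h RT; Kinase-Glo Plus luminescence.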
* marks the source's active call; other numbers are inactive results. Unless noted, the call rests on the fitted dose curve; in most records, active means well fitted curve in the direction sought with a large enough effect; inconclusive means small, poorly fitted or top-dose-only effect, or another doubt; inactive means no such curve, though single readings can be large; an effect the other way counts as inactive or inconclusive.

Screening O=C1CC(c2ccc(Cl)cc2)Sc2nc(-c3ccc(F)cc3)nn21 (stereo unspecified) returned B2AR arrestin ag inactive, DRV1 agonist 119*, GALC G270D act inactive, PTAP-TSG101 blk inactive and GALK inhibitor -16%.
O=C(CCNS(=O)(=O)c1ccc2c(c1)CCN2C(=O)C1CC1)N1CCN(c2cccc(C(F)(F)F)c2)CC1 was read as B2AR arrestin ag inactive, DRV1 agonist 74*, GALC G270D act inactive, PTAP-TSG101 blk inactive and GALK inhibitor -6%.
Screening CCCC(=O)O[C@]1(C(=O)CC)CC[C@H]2[C@@H]3CCC4=CC(=O)CC[C@]4(C)[C@H]3[C@@H](O)C[C@@]21C returned DRV1 agonist -6 and GALC G270D act inactive.
`Cc1ccc(Cn2c(CNC(=O)CCc3ccccc3)nc3cccnc32)cc1` gave B2AR arrestin ag inactive, DRV1 agonist -18, GALC G270D act inactive, PTAP-TSG101 blk inactive and GALK inhibitor 5%.
For O=C1OC(C(=O)Nc2ccc(Cl)c(C(F)(F)F)c2)Cc2ccccc21 (stereo unspecified) the results were B2AR arrestin ag inactive, DRV1 agonist 80*, PTAP-TSG101 blk inactive and GALK inhibitor 0%.
`CCc1cccc(NC(=O)c2nnn(Cc3ccc(SC)cc3)c2N)c1` gave B2AR arrestin ag inactive, DRV1 agonist 62*, GALC G270D act inactive, PTAP-TSG101 blk inactive and GALK inhibitor 5%.
C[C@H]1C[C@H]2[C@@H]3CCC4=CC(=O)C=C[C@]4(C)[C@H]3C(=O)C[C@]2(C)[C@@]1(O)C(=O)CO was read as DRV1 agonist -12 and GALC G270D act inactive.
Screening O=C(O)C(=O)Nc1cccc(-c2nn[nH]n2)c1 returned DRV1 agonist -39 and GALC G270D act inactive.
Screening Cc1cc2c(cc1CC(=O)c1sccc1S(=O)(=O)Nc1onc(C)c1Cl)OCO2 returned DRV1 agonist 23 and GALC G270D act inactive.
Screening CCOc1c(CC2C(=O)Nc3ccc(Br)cc32)cccc1OC (stereo unspecified) returned B2AR arrestin ag inactive, DRV1 agonist inconclusive, GALC G270D act inactive, PTAP-TSG101 blk inactive and GALK inhibitor 0%.
`Cc1c(-c2cccc(NC(=O)Nc3ccccc3)c2)nc2ncccn12` gave B2AR arrestin ag inactive, DRV1 agonist 96*, GALC G270D act inactive, PTAP-TSG101 blk inactive and GALK inhibitor -2%.
`CCCCC(CC)CNC(=O)CC(C)OC(=O)CCC(=O)O` (stereo unspecified) gave DRV1 agonist -1 and GALC G270D act inactive.
Screening CCc1ccc(CNCc2c(C(=O)O)n(Cc3ccc(C)cc3)c3cc(C)ccc23)cc1 returned B2AR arrestin ag inactive, DRV1 agonist 33, GALC G270D act inactive, PTAP-TSG101 blk inactive and GALK inhibitor 0%.
Screening CCCCCn1c(=O)[nH]c2cc(C(=O)N3CCN(c4cccc(C)c4)C(C)C3)ccc2c1=O (stereo unspecified) returned B2AR arrestin ag inactive, DRV1 agonist 104*, GALC G270D act inactive, PTAP-TSG101 blk inactive and GALK inhibitor -5%.
`COc1ccc2c(CNCCc3ccc(SC)cc3)c(C(=O)O)n(Cc3ccc(F)cc3)c2c1` gave B2AR arrestin ag inactive, DRV1 agonist 115*, GALC G270D act inactive, PTAP-TSG101 blk inactive and GALK inhibitor 4%.
Screening CCc1cnc2c(c1SCC(=O)c1ccc(OC)cc1)c(=O)n(C)c(=O)n2C returned B2AR arrestin ag inactive, DRV1 agonist -5, GALC G270D act inactive, PTAP-TSG101 blk inactive and GALK inhibitor -6%.
For COc1ccc(-c2ccc3c(N)c(C(=O)Nc4cccc(C)c4)sc3n2)cc1 the results were B2AR arrestin ag inactive, DRV1 agonist inconclusive, GALC G270D act inactive, PTAP-TSG101 blk inactive and GALK inhibitor -13%.
COCCN1C(=O)c2[nH]nc(-c3c(C)cc(C)cc3O)c2C1c1cccc(O)c1 (stereo unspecified) was read as B2AR arrestin ag inactive, DRV1 agonist 85*, GALC G270D act inactive, PTAP-TSG101 blk inactive and GALK inhibitor -5%.
`COc1cccc(C(=O)NCCc2csc(-c3cccc(F)c3)n2)c1OC` gave B2AR arrestin ag inactive, DRV1 agonist inconclusive, GALC G270D act inactive, PTAP-TSG101 blk inactive and GALK inhibitor 0%.
For CC(C)(C)OC(=O)N1CCc2nc(N3CCN(c4ncccn4)CC3)ncc2C1 the results were B2AR arrestin ag inactive, DRV1 agonist 62*, GALC G270D act inactive, PTAP-TSG101 blk inactive and GALK inhibitor 0%.
For COc1cc(OC)cc(C(=O)Nc2ccc3nc4c(c(Nc5ccc(OC)c(OC)c5)c3c2)CCCC4)c1 the results were B2AR arrestin ag inactive, DRV1 agonist 85*, GALC G270D act inactive, PTAP-TSG101 blk inactive and GALK inhibitor -1%.
Cc1ccc(NC(=O)CSc2nc3ccc(NC(=O)COc4ccc(C)cc4)cc3s2)cc1 was read as B2AR arrestin ag inactive, DRV1 agonist 5, GALC G270D act inactive, PTAP-TSG101 blk inactive and GALK inhibitor -1%.
CCOC(=O)c1ccccc1NC(=O)CSc1ncc(CO)n1Cc1ccc(C)cc1 was read as B2AR arrestin ag inactive, DRV1 agonist 74*, PTAP-TSG101 blk inactive and GALK inhibitor 4%.
`CCCCOc1ccc(NC(=O)Cn2nnnc2-c2ccccc2F)cc1` gave B2AR arrestin ag inactive, DRV1 agonist -7, GALC G270D act inactive, PTAP-TSG101 blk inactive and GALK inhibitor 7%.
`CCN(CC)S(=O)(=O)c1ccc2c(c1)c(=O)c(C(=O)N(C)Cc1ccccc1)cn2C` gave B2AR arrestin ag inactive, DRV1 agonist -9, GALC G270D act 25µM*, PTAP-TSG101 blk inactive and GALK inhibitor 6%.
`Cc1ccccc1NCc1cccn1-c1nnc(N2CCOCC2)s1` gave B2AR arrestin ag inactive, DRV1 agonist 16, GALC G270D act inactive, PTAP-TSG101 blk inactive and GALK inhibitor 2%.
`O=S(=O)(c1ccc(-c2csc(=Nc3ccc(OC(F)(F)Cl)cc3)n2CCCO)cc1)N1CCCC1` gave B2AR arrestin ag inactive, DRV1 agonist 1, GALC G270D act inactive, PTAP-TSG101 blk inactive and GALK inhibitor 6%.
`Cc1ccc(CSc2nc3ccc(NC(=O)COc4ccccc4)cc3s2)cc1` gave B2AR arrestin ag inactive, DRV1 agonist 74*, GALC G270D act inactive, PTAP-TSG101 blk inactive and GALK inhibitor 0%.
For CCc1ccc(CNC(=O)c2cc3ccccn3n2)cc1 the results were B2AR arrestin ag inactive, DRV1 agonist 3, GALC G270D act inactive, PTAP-TSG101 blk inactive and GALK inhibitor 3%.
For COc1ccccc1N1CCN(CC(O)COc2cc(OC)c(OC)c(OC)c2)CC1 (stereo unspecified) the results were DRV1 agonist -4 and GALC G270D act inactive.
For Cc1nn(C)c2c1c(-c1ccccc1)cc(=O)n2CC(=O)NC(C)(C)C the results were B2AR arrestin ag inactive, DRV1 agonist 91*, GALC G270D act inactive, PTAP-TSG101 blk inactive and GALK inhibitor -2%.
